Results published in the supplement of paper PMC3334620.
In all, about 33,000 sequences were measured (“E-score (-0.5 to 0.5)”: median about -0.016, highest 2% from about 0.3 on). The sample holds the highest values, similar sequences and a random draw of the others, so the mix is not that of the screen.

These sequences were tested against T1, Yer184c (UniProt P39961) (assay: PBM E-score (8-mer binding enrichment) (E-score (-0.5 to 0.5)); higher = stronger / more preferred TF binding). Settings: protein concentration: 100 nM; construct: GST-full length.
T1 sequence: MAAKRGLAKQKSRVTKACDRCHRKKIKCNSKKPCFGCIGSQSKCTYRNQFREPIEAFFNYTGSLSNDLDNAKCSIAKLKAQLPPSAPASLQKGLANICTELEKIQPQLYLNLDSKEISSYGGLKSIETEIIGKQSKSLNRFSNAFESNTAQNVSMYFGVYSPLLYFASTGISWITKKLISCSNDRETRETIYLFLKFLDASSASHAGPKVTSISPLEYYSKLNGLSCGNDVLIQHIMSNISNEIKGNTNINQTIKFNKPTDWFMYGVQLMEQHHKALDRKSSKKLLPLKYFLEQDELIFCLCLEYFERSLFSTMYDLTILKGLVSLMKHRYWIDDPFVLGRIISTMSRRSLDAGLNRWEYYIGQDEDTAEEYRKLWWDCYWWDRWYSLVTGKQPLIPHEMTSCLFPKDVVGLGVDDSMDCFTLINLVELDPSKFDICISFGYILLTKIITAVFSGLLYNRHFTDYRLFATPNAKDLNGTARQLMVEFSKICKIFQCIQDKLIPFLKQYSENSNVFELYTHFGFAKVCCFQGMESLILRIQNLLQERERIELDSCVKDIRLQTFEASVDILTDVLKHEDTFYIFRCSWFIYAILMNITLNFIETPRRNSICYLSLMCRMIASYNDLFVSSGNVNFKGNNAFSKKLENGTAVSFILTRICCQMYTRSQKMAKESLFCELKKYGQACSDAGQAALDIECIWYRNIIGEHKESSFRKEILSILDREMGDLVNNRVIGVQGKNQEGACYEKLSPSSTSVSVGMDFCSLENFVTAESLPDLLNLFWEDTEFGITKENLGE
Procedure: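 Universal 'all 10-mer' protein binding microarrays (Agilent AMADID 015681) probed with GST-tagged S. cerevisiae TFs (full-length or DBD) made by in vitro transcription/translation (PURExpress), about 100-200 nM. Bound TF was detected with fluorescent anti-GST. Each ungapped 8-mer (which stands for itself and its reverse complement) is scored by the PBM enrichment score (E-score), a modified Wilcoxon-Mann-Whitney statistic from -0.5 to +0.5, computed with the Universal PBM Analysis Suite. Scale: above 0.35 generally sequence-specific binding.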

Row | Sequence | PBM E-score
1 | AGCCGTAT | 0.214
2 | GAAGGGGA | -0.201
3 | GCGGGATA | 0.0399
4 | ACGAACTA | 0.157
5 | GATCCGCC | 0.0797
6 | CCGGTAAA | 0.321
7 | AGGTAGGA | -0.06
8 | AGCCGACT | -0.00308
9 | CATTCGGA | 0.338
10 | CTCCGAAC | 0.323
11 | CACGGCAA | 0.199
12 | CACGTTCC | -0.176
13 | CCCCGGCA | 0.0621
14 | AGAAAACT | 0.0223
15 | AAGCTATC | 0.191
16 | CTGCGCAA | -0.0246
17 | AGTTTTAA | 0.159
18 | CGATACCG | -0.0503
19 | GTTCCGAA | 0.369
20 | ACGGTTGA | -0.0221
21 | CCGGCACA | 0.314
22 | CGGCTTAG | 0.213
23 | GCCGTAGC | 0.045
24 | GGGTCAAA | 0.0026
25 | AGGCGAGG | -0.204

Row | Sequence | PBM E-score
26 | GTTAGAGA | -0.0529
27 | AGACCTAA | -0.106
28 | ATTTAATA | 0.313
29 | ATGCGTGA | 0.0231
30 | ATCTCCAG | -0.0032
31 | ATTGCGTC | -0.0563
32 | AAACGGAG | 0.152
33 | AGGAACGA | -0.141
34 | AACCCGGC | 0.329
35 | ATGCGGCG | 0.0251
36 | GCGGAACC | 0.268
37 | ACTCATTA | -0.0725
38 | CAGCCGTA | 0.142
39 | AGTGAGAT | -0.107
40 | TACCGGCA | 0.251
41 | CCGAAAAG | 0.31
42 | AGTAATAC | 0.106
43 | CAACCGCG | 0.306
44 | ACGCGGTA | -0.105
45 | CCCCAAAG | -0.253
46 | AACGCCGG | 0.317
47 | AACGGAAG | 0.179
48 | AACACCGG | 0.37
49 | ATCTCCGA | 0.36
50 | AATTGTCG | 0.035

Row | Sequence | PBM E-score
51 | CATCCGTA | 0.206
52 | ATCAAGTG | -0.132
53 | AGTGCCGC | 0.123
54 | ATTTTCGA | 0.121
55 | CCGGCGCA | 0.277
56 | CCTGGAGA | -0.035
57 | ACATACTC | 0.0395
58 | TCACGGCA | 0.096
59 | CGCCGGTA | 0.216
60 | AAAAATAA | 0.237
61 | CGCTTAAG | -0.133
62 | CAACCGGA | 0.373
63 | AGTTACCA | 0.0704
64 | AATTATCC | 0.116
65 | CTGCAACA | 0.152
66 | AGTCCCCC | -0.483
67 | ACCCGGCC | 0.255
68 | ATATCCGG | 0.374
69 | AATGCCAT | 0.055
70 | CGGTTGAA | 0.304
71 | CGCCGGGC | 0.286
72 | GCCGGAAA | 0.426
73 | AATAGTGT | 0.267
74 | AAAAGCCG | 0.244
75 | CAGTAAAG | -0.177

Row | Sequence | PBM E-score
76 | GCCAAAAA | 0.234
77 | CGGAAACC | 0.188
78 | AGGAATCA | 0.078
79 | ACCTAGTC | -0.244
80 | CTCCGAAG | 0.303
81 | AGACCGGC | 0.128
82 | ATCTCGGC | 0.37
83 | GGGAACCA | -0.222
84 | ACGCTAAA | 0.0442
85 | AACCTCTT | 0.178
86 | ATCCGACC | 0.0769
87 | AAATCCGC | -0.00733
88 | CCGGCTCG | 0.339
89 | ATTTAGTA | 0.328
90 | CACTGTCC | 0.0762
91 | AGGAATAC | -0.0183
92 | CCTCGGCC | 0.257
93 | CTACCCAC | -0.304
94 | AAGTATCC | 0.0522
95 | CCGAGCGC | 0.361
96 | TCTCGGAA | 0.334
97 | CACTAGTC | -0.184
98 | GGCGGAAC | 0.199
99 | TACTATGA | 0.142
100 | CGGACAAA | 0.353

Row | Sequence | PBM E-score
101 | ACGAATTC | 0.113
102 | ATGGAGAC | -0.176
103 | ACCGGCCC | 0.13
104 | CTACGCAA | -0.00413
105 | CCGGACCC | 0.235
106 | ACTCGGCT | 0.209
107 | ACGGAATG | 0.167
108 | CAGGATCG | -0.0543
109 | CCGTCTCG | 0.159
110 | GTATGATA | 0.226
111 | GTCGCGAA | 0.00034
112 | ATTTCTTA | 0.216
113 | AACAGAAC | 0.163
114 | ATAGTGCA | 0.104
115 | CATCTTGC | 0.0249
116 | AGGACAAG | -0.102
117 | GGTCTTAA | -0.104
118 | CGGCGATC | 0.312
119 | CGGGACCG | 0.31
120 | GCTAGCGA | -0.147
121 | GACTCAAC | 0.0381
122 | GGCCGAAC | 0.305
123 | ATCCGCAT | 0.111
124 | AGAGCCGG | 0.314
125 | GTTCGGTA | 0.29

Row | Sequence | PBM E-score
126 | CCGGCGGA | 0.369
127 | CCCGGACG | -0.0945
128 | AATCCGGT | 0.36
129 | ATCCGATA | 0.266
130 | CCAAAGCG | -0.0768
131 | CGAACCGA | 0.328
132 | GGCGGGAA | 0.0413
133 | AACGGCCG | 0.3
134 | AGATTCCC | -0.0681
135 | ACATTAAG | 0.132
136 | ACCATTGC | -0.0741
137 | CGCGGGAA | 0.311
138 | AAATTGAT | 0.159
139 | CCGACTGA | 0.00051
140 | AAAGGGCA | -0.226
141 | CAGCCGAG | 0.275
142 | ATCCCATG | -0.297
143 | CCTCAGCG | 0.0964
144 | ACCAGACT | -0.0238
145 | ATCCGGTG | 0.353
146 | GTCGGGAA | 0.0333
147 | GGGAAAAA | 0.123
148 | CAGCCGGG | 0.127
149 | AAATGATT | 0.316
150 | GACCCGGA | 0.212

Row | Sequence | PBM E-score
151 | ACCCGAAA | 0.169
152 | AGGCGGCA | -0.0565
153 | CTCGGCTA | 0.352
154 | CTAGAACC | -0.00303
155 | AATGCCGC | 0.199
156 | ATGAAACA | 0.02
157 | ACATCCTG | 0.0484
158 | GCGGCTAA | 0.186
159 | CTTCCAAA | 0.0435
160 | AACCGCGG | 0.372
161 | GACTAGTA | -0.12
162 | CCGGCTCA | 0.362
163 | TAACCGGA | 0.279
164 | CCTGGGCA | -0.276
165 | CGAGGATC | 0.0927
166 | CCCTCATA | -0.288
167 | CCCCGGCC | 0.0277
168 | GACTCCGA | -0.0256
169 | GCTACAGA | -0.185
170 | AGCAGCAT | -0.206
171 | ATTTCCTG | 0.186
172 | AAGGCCCG | -0.093
173 | AAACCGCC | 0.147
174 | ATTGTCCA | 0.143
175 | CATCCGCC | 0.0602

Row | Sequence | PBM E-score
176 | GGATCGGA | 0.228
177 | AGAGTTTC | -0.0656
178 | AGAGGTGA | -0.148
179 | ATAGCCGA | 0.299
180 | GTCGCCTA | -0.157
181 | CCAAGGTC | -0.16
182 | CTAGAAAG | -0.0631
183 | GCCAACAC | 0.0745
184 | AACCGAGC | 0.323
185 | GATTGAGC | 0.109
186 | TCGCTAAA | 0.0346
187 | CACCCGTG | -0.169
188 | GCCGCGCA | 0.0353
189 | CGGCGCCA | 0.162
190 | ATATTGCG | -0.0525
191 | AGTATAAC | -0.0238
192 | GGTTCCGA | 0.278
193 | GAGCCTAA | -0.0836
194 | AATCTTAG | 0.124
195 | TTATACAA | 0.313
196 | GTCAATAA | 0.158
197 | GTAATTAA | 0.143
198 | GCTTCGGA | 0.304
199 | CGCATTAG | -0.101
200 | AAGCGCTT | 0.306

Row | Sequence | PBM E-score
201 | CTCCGAGA | 0.247
202 | CACTTCTG | -0.207
203 | GCTAACCA | -0.0625
204 | AACAAACT | 0.277
205 | AATGGCCG | 0.0612
206 | GGATATGA | 0.0918
207 | CTTTCCGA | 0.3
208 | CCGAAAGG | 0.166
209 | CACCGAGA | -0.212
210 | ATTCCAGC | -0.0455
211 | CGATGGTA | -0.146
212 | AGAAGCTC | 0.0486
213 | GGTCGAAA | -0.168
214 | CCAGACCC | -0.262
215 | GATTCGTA | 0.125
216 | AGCCACTA | -0.112
217 | AAAGGGAG | -0.313
218 | ATCTCCGG | 0.435
219 | GATAGCGC | -0.051
220 | GTCGGCTA | 0.153
221 | AAGTTTGG | 0.113
222 | CGGAACCG | 0.364
223 | CAGCCTTA | -0.0157
